These results are taken from PubChem BioAssay AID488857 (Sanford-Burnham Center for Chemical Genomics, 2010).

The campaign covered roughly 1,400 compounds. About 560 (40%) were called active. The set was probably picked from earlier hits. This is one part of the list. Unmarked numbers belong to inactive results.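 The calls were made as follows: active = mean inhibition over duplicate tests at 10 µM above 50%; inactive = the rest.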

This assay is described as follows: ASC/caspase-1 reporter retest in S. cerevisiae at one dose, specificity check for NALP1 project (AID 488857). To be noted: S. cerevisiae ASC/Caspase-1, beta-galactosidase luminescence, 24 h; at 10 µM; stronger effect = higher value.
Turning to `COc1ccc(-c2nc3cnccn3c2Nc2ccc(C)cc2)cc1`, the inhibition was 37.3%.

For `COCc1cc(=O)[nH]c(/N=C(\N)Nc2cccc(C)c2)n1`, the inhibition was 25.1%.

Consider `O=C(CCNc1n[nH]c(=O)[nH]c1=O)N/N=C/c1ccc(C(F)(F)F)cc1`, for which the inhibition was 23.2%.

In the case of `CCc1ccc(NCc2nc(-c3ccccc3)no2)cc1`, the inhibition is 57.2% (active).

For `CN1CCN(C2=C(Cl)C(=O)C(c3cnc(N4CCCCC4)s3)=C(Cl)C2=O)CC1`, the inhibition was 41.3%.

Take `Cc1ccsc1/C=N/n1c(-c2ccccn2)n[nH]c1=S`: the inhibition was 54.9% (active).

In the case of `O=C(Nc1cccc(O)c1)c1cc(-c2ccco2)on1`, the inhibition was 79.8% (active).

In the case of `COc1ccccc1NC(=O)Nc1ccc2c(c1)nnn2C`, the inhibition was 25.1%.

Take `COc1ccccc1OCC(=O)N/N=C/C=C/c1ccc([N+](=O)[O-])o1`: the inhibition was 15.4%.

For the molecule `C=CCc1cc(Cl)ccc1OCCOCCNCCOC`, the inhibition was 50.9% (active).

Consider `CCn1c(C(=O)N2CCc3ccccc3C2)cc2oc3ccccc3c21`, for which the inhibition is 44.5%.

For `CN1C/C(=C/c2ccncc2)C(=O)/C(=C/c2ccncc2)C1`, the inhibition is 26.9%.

For the molecule `Cc1cc(C)cc(NS(=O)(=O)c2ccc(NC(=S)Nc3ccccc3)cc2)c1`, the inhibition was 23.9%.

`CC1CCN(c2ccccc2NC(=O)c2ccc(N3CCOCC3)c([N+](=O)[O-])c2)CC1`: the inhibition was 27.4%.

Take `O=C(Nc1ccc(Cl)c(Cl)c1)Oc1ccc(NC(=O)c2ccco2)cc1`: the inhibition is 54.6% (active).

Regarding `Cc1oc(-c2ccccc2Cl)nc1CSc1nc2c(c(=O)[nH]1)CCC2`, the inhibition was 21.4%.

As to `CCCc1[nH]nc2c1C(c1ccoc1)C(C#N)=C(N)O2` (stereo not given), the inhibition was 43.1%.

With `Cc1ccc(N2C(=O)c3ccc(C(=O)O)cc3C2=O)cc1C`, the inhibition was 37.3%.

On to `O=C(c1ccccc1)c1ccc(OCC(O)CNC2CCCc3ccccc32)cc1` (stereo not given), for which the inhibition is 38.8%.

As for `N#CC(C#N)=C(Nc1ccc(F)cc1)SCc1cccc(Br)c1`, the inhibition was 83.2% (active).

Turning to `Nc1ccc(Oc2cccc(Oc3ccc(N)cc3)c2)cc1`, the inhibition is 48%.

In the case of `O=C(C(Cc1ccccc1)n1cccc1)N1CCN(c2ccccc2)CC1` (stereo not given), the inhibition was 49.2%.

`CC(C)NC(=O)/C(C#N)=C/c1cccc(NC(=O)c2ccccc2Cl)c1`: the inhibition is 63.5% (active).

As to `N#Cc1ccc(NC(=O)Nc2ccc(Cl)cc2)cc1`, the inhibition is 96.4% (active).

Consider `O=C(CCNC(=O)c1ccccc1Cl)Nc1ccc2c(c1)OCO2`, for which the inhibition was 34.6%.

Turning to `Oc1c(Br)cc(Br)cc1C=Nc1cccnc1`, the inhibition is 54.1% (active).

Take `CS(=O)(=O)N1CCC(C(=O)Nc2ccc3c(c2)OCO3)CC1`: the inhibition is 19.4%.

Take `Cn1cnc([N+](=O)[O-])c1S(=O)(=O)c1ccc(Cl)cc1`: the inhibition is 13.2%.

As for `O=C(Nc1ccc(-c2nc3ccccc3s2)cc1)C1=COCCO1`, the inhibition is 55.6% (active).

On to `CCOc1ccc(NC(=O)CSc2nnc(C)n2Cc2ccccc2)cc1`, for which the inhibition was 37.3%.

Regarding `O=C(NCCCc1ccccc1)c1ccccc1O`, the inhibition is 47.4%.

As for `CCCCCCCCCCCCCCCC[n+]1cccc2ccccc21`, the inhibition was 93.7% (active).

As for `Cc1ccc(-c2cc(NC(=O)CSc3n[nH]c(N)n3)n(-c3ccccc3)n2)cc1`, the inhibition is 21.9%.

As to `Cc1cc(C)cc(OCc2nnc(SCC(=O)OC(C)C)o2)c1`, the inhibition was 61.5% (active).

As for `O=c1oc2ccccc2nc1/C=C(O)/C=C/c1ccc(F)cc1`, the inhibition is 47.2%.

As to `COc1ccccc1OCC(=O)NCCSCc1ccccc1Cl`, the inhibition was 65.5% (active).

As to `Cc1cccc2sc(N(CCCN(C)C)C(=O)CCS(=O)(=O)c3ccccc3)nc12`, the inhibition was 71.3% (active).

For the molecule `CC1CCC2C(=O)N(c3ccc(C(=O)Oc4cccc5cccnc45)cc3)C(=O)C2C1` (stereo not given), the inhibition is 44.9%.

On to `C(#Cc1ccc(C#CCN2CCCC2)cc1)CN1CCCC1`, for which the inhibition was 42.5%.

As to `COc1ccc(OC)c(/C=c2\sc3nc(-c4cccs4)nn3c2=O)c1`, the inhibition was 23.2%.

By inhibition is commonly meant how much of the control response was suppressed.
